The values that follow come from publication PMC10812921, “Transcriptional Coactivator BOB1 (OBF1, OCA-B) Modulates the Specificity of DNA Recognition by the POU-Domain Factors OCT1 and OCT2 in a Monomeric Configuration”.

One experiment deals with POU1 (OCT1 POU domain) (human, UniProt P14859 260-458). Description: EMSA-SELEX-seq; no BOB1; 20 mM Tris-HCl pH 7.6, 140 mM NaCl, 10% glycerol, 0.5 mM EDTA, 0.05% Triton X-100, 0.1 mg/mL BSA, 0.1 mg/mL poly(dI-dC), 5 mM DTT, room temperature, 20 min; high values mean tight binding. The following applies: protein: recombinant; dsDNA, one strand shown. In a few lines:
(§1)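 Binding preference is the percentage of sequenced 8-mers matching a motif pattern. Tagged POU-domain proteins expressed in E. coli BL21 were purified under denaturing conditions and renatured. For binding, 30 ng protein met 300 ng of a PCR-amplified double-stranded random 35-nt library, with or without 28 ng coactivator protein, in 20 μL Tris–HCl pH 7.6 binding buffer for 20 min at RT. Complex bands were cut from native 6% PAGE, eluted and PCR-amplified over four rounds, then Illumina-sequenced.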
A general note: In EMSA bound probe runs differently from free probe, usually more slowly.

The target of another experiment is T1, POU2 (OCT2 POU domain) (human, UniProt P09086 175-386).
T1 sequence: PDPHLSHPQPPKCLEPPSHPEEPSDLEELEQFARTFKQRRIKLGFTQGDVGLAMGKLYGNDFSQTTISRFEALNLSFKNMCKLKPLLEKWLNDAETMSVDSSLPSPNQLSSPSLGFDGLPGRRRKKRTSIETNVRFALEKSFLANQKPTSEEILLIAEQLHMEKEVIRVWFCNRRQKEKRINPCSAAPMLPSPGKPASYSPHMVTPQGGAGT
The description is as above. The following applies: protein: recombinant; dsDNA, one strand shown. In a few lines:
as §1

The target of experiment [1] is POU1 (OCT1 POU domain);BOB1 (OBF1, OCA-B) (human;human, UniProt P14859;Q16633 260-458;1-256, |). Briefly: EMSA-SELEX-seq; with BOB1 (ternary complex band); 20 mM Tris-HCl pH 7.6, 140 mM NaCl, 10% glycerol, 0.5 mM EDTA, 0.05% Triton X-100, 0.1 mg/mL BSA, 0.1 mg/mL poly(dI-dC), 5 mM DTT, room temperature, 20 min; high values mean tight binding. The following applies: protein: recombinant;recombinant; copies: 1;1; dsDNA, one strand shown. In a few lines:
as §1

Experiment [2] addresses T2, POU2 (OCT2 POU domain);BOB1 (OBF1, OCA-B) (human;human, UniProt P09086;Q16633 175-386;1-256, |).
T2 sequence 1: T1 sequence
T2 sequence 2: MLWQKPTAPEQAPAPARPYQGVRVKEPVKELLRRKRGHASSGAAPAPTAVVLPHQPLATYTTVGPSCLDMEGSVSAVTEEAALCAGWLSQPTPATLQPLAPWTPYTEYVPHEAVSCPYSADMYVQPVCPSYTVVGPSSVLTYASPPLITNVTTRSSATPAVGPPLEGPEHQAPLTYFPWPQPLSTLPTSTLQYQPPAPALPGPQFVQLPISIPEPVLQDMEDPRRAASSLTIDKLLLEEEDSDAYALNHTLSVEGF
The description is as above. The following applies: protein: recombinant;recombinant; copies: 1;1; dsDNA, one strand shown. The procedure, abridged: as §1

POU1 (OCT1 POU domain), sequence (P14859 260-458): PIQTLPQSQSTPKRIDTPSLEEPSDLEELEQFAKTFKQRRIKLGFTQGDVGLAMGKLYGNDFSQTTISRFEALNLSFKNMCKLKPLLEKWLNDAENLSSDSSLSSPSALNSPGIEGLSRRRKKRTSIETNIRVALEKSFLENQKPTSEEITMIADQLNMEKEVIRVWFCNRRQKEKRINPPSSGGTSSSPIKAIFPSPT

As to AGATAAAT, the binding signal with POU1 (OCT1 POU domain) was 0.0892 % of ANNNNAAN 8-mers; in the experiment with POU2 (OCT2 POU domain), 0.0886 % of ANNNNAAN 8-mers; in experiment [1], 0.0617 % of ANNNNAAN 8-mers; in experiment [2], 0.0627 % of ANNNNAAN 8-mers.

Regarding AACTTAAA, the binding signal with POU1 (OCT1 POU domain) is 0.0526 % of ANNNNAAN 8-mers; in the experiment with POU2 (OCT2 POU domain), 0.0501 % of ANNNNAAN 8-mers; in experiment [1] it was 0.046 % of ANNNNAAN 8-mers; in experiment [2], 0.038 % of ANNNNAAN 8-mers.

For ATTAGAAC, the binding signal was 0.0427 % of ANNNNAAN 8-mers with POU1 (OCT1 POU domain), 0.0564 % of ANNNNAAN 8-mers with POU2 (OCT2 POU domain), 0.0355 % of ANNNNAAN 8-mers in experiment [1] and 0.0355 % of ANNNNAAN 8-mers in experiment [2].

Regarding ACACAAAA, the binding signal was 0.0454 % of ANNNNAAN 8-mers with POU1 (OCT1 POU domain), 0.0374 % of ANNNNAAN 8-mers in the experiment with POU2 (OCT2 POU domain), 0.0644 % of ANNNNAAN 8-mers in experiment [1] and 0.0363 % of ANNNNAAN 8-mers in experiment [2].

In the case of ACATGAAT, the binding signal was 0.151 % of ANNNNAAN 8-mers in the experiment with POU1 (OCT1 POU domain), 0.179 % of ANNNNAAN 8-mers with POU2 (OCT2 POU domain), 0.0773 % of ANNNNAAN 8-mers in experiment [1] and 0.0925 % of ANNNNAAN 8-mers in experiment [2].

Regarding AACAGAAG, the binding signal was 0.0244 % of ANNNNAAN 8-mers with POU1 (OCT1 POU domain), 0.0339 % of ANNNNAAN 8-mers in the experiment with POU2 (OCT2 POU domain), 0.0273 % of ANNNNAAN 8-mers in experiment [1] and 0.0297 % of ANNNNAAN 8-mers in experiment [2].

Take AGGAGAAT: the binding signal with POU1 (OCT1 POU domain) was 0.0789 % of ANNNNAAN 8-mers; with POU2 (OCT2 POU domain) it was 0.0771 % of ANNNNAAN 8-mers; in experiment [1], 0.0624 % of ANNNNAAN 8-mers; in experiment [2], 0.0702 % of ANNNNAAN 8-mers.

In the case of AGTTAAAG, the binding signal with POU1 (OCT1 POU domain) was 0.0545 % of ANNNNAAN 8-mers; with POU2 (OCT2 POU domain) it was 0.0564 % of ANNNNAAN 8-mers; in experiment [1], 0.064 % of ANNNNAAN 8-mers; in experiment [2], 0.0528 % of ANNNNAAN 8-mers.

With ATCAGAAT, the binding signal in the experiment with POU1 (OCT1 POU domain) was 0.085 % of ANNNNAAN 8-mers; with POU2 (OCT2 POU domain), 0.116 % of ANNNNAAN 8-mers; in experiment [1], 0.0777 % of ANNNNAAN 8-mers; in experiment [2], 0.0784 % of ANNNNAAN 8-mers.

Take AACACAAC: the binding signal with POU1 (OCT1 POU domain) is 0.016 % of ANNNNAAN 8-mers; with POU2 (OCT2 POU domain), 0.019 % of ANNNNAAN 8-mers; in experiment [1] it was 0.014 % of ANNNNAAN 8-mers; in experiment [2], 0.0272 % of ANNNNAAN 8-mers.

ACATAAAG: the binding signal with POU1 (OCT1 POU domain) was 0.0934 % of ANNNNAAN 8-mers; with POU2 (OCT2 POU domain), 0.108 % of ANNNNAAN 8-mers; in experiment [1], 0.0663 % of ANNNNAAN 8-mers; in experiment [2] it was 0.0759 % of ANNNNAAN 8-mers.

Regarding ACCGAAAA, the binding signal is 0.0248 % of ANNNNAAN 8-mers in the experiment with POU1 (OCT1 POU domain), 0.0322 % of ANNNNAAN 8-mers in the experiment with POU2 (OCT2 POU domain), 0.0226 % of ANNNNAAN 8-mers in experiment [1] and 0.0165 % of ANNNNAAN 8-mers in experiment [2].

AAGCAAAT: the binding signal in the experiment with POU1 (OCT1 POU domain) was 0.378 % of ANNNNAAN 8-mers; in the experiment with POU2 (OCT2 POU domain), 0.27 % of ANNNNAAN 8-mers; in experiment [1] it was 0.906 % of ANNNNAAN 8-mers; in experiment [2], 0.826 % of ANNNNAAN 8-mers.

As for AGATCAAC, the binding signal was 0.0175 % of ANNNNAAN 8-mers in the experiment with POU1 (OCT1 POU domain), 0.0207 % of ANNNNAAN 8-mers with POU2 (OCT2 POU domain), 0.0211 % of ANNNNAAN 8-mers in experiment [1] and 0.0338 % of ANNNNAAN 8-mers in experiment [2].

AAAAGAAA: the binding signal with POU1 (OCT1 POU domain) was 0.106 % of ANNNNAAN 8-mers; in the experiment with POU2 (OCT2 POU domain) it was 0.084 % of ANNNNAAN 8-mers; in experiment [1], 0.119 % of ANNNNAAN 8-mers; in experiment [2], 0.0702 % of ANNNNAAN 8-mers.
